Here are results for 22 molecules from PubChem BioAssay (NCATS).

“And” between values parts separate entries of the source, which are not always exact repeats. Identical values can stand only once. Results filed as inconclusive are left out. The source made the active and inactive calls. Calls come from the whole dose curve. Residues, ends and D or L forms follow the SMILES beside them.
Potency is the fitted concentration of half-maximal effect.

The assay is described as follows: Primary qHTS to identify inhibitors of SARS-CoV-2 cell entry (AID 1645846). Note: nearly all actives have a fitted effect of over 45% in size. The note with it: SARS-CoV-2 pseudovirus cell entry assay, luminescence; activity change, negative = inhibition: at 57.1 µM (top of the series) unless noted; series mostly up to 57.1 µM. A digest of the protocol: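 HEK293-ACE2 (Expi293F, stable hACE2), 1500 cells/well, o/n 37C; cpd 23 nL pin, 1 h; MLV-PP w/ SARS-CoV-2-S (Wuhan-Hu-1, Δ19 C-term); 48 h 37C; Bright-Glo luminescence; normalized vs S-PP and bald PP.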
Turning to `CCOC(=O)c1ccc(O)cc1`, the outcome was inactive. For the molecule `CC(=O)Oc1cccc(O)c1`, the activity change, negative = inhibition is -13.8%. Still for that read-out and setting: to `NC[C@H]1O[C@H](O[C@H]2[C@H](O[C@@H]3O[C@H](CO)[C@@H](O)[C@H]3O)C(O)[C@H](N)C[C@@H]2N)[C@H](N)[C@@H](O)[C@@H]1O` (some centres not stated) belongs -2.22% [at 11.3 µM]; to `Cc1ncc(CO)c(CO)c1O`, -1.83%. As to `CC(O)(P(=O)(O)O)P(=O)(O)O`, the molecule was called inactive. For the molecule `NS(=O)(=O)c1cc(C(=O)NN2C[C@H]3[C@H]4CCC(C4)[C@H]3C2)ccc1Cl`, the activity change, negative = inhibition was -24.3%. Take `Cc1oc(=O)oc1CN1CCN(c2cc3c(cc2F)c(=O)c(C(=O)O)c2n3C(C)S2)CC1` (configuration not stated): the Potency entry was “inactive”. Consider `OCCOCCN1CCN(C2=Nc3ccccc3Sc3ccccc32)CC1`, for which the activity change, negative = inhibition is -1.17%.

Turning to `CC(=O)N1CCN(c2ccc(OC[C@H]3CO[C@](Cn4ccnc4)(c4ccc(Cl)cc4Cl)O3)cc2)CC1`, the Potency was 15.8 µM (active).

Regarding `Cc1cc(C)nc(NS(=O)(=O)c2ccc(N)cc2)n1`, the result was inactive. With `COC(=O)[C@H](Cc1ccccc1)NC(=O)[C@@H](N)CC(=O)O` (H-Asp-Phe-OMe), the activity change, negative = inhibition was -5.59%. As to `CC(C)(C)NCC(O)c1cc(O)cc(O)c1` (configuration not stated), the result was inactive. On to `CCCc1c2oc(C(=O)O)cc(=O)c2cc2c(=O)cc(C(=O)O)n(CC)c12`, for which the activity change, negative = inhibition is -16.5%. Consider `COc1cc(C)c(/C=C/C(C)=C/C=C/C(C)=C/C(=O)O)c(C)c1C`, for which the activity change, negative = inhibition was -1.85%.

For the molecule `COC(=O)c1cc(Cl)ccc1NS(=O)(=O)C(F)(F)F`, the result was inactive. With `CC(C)(S)[C@@H](N)C(=O)O`, the activity change, negative = inhibition stood at 2.83% [at 5.25 µM]. On to `CCOC(=O)/C=C(C)/C=C/C=C(C)/C=C/c1c(C)cc(OC)c(C)c1C`, for which the activity change, negative = inhibition was -11.5%. In the case of `CC(=O)O[C@@H]1C(=O)O[C@@H]2[C@H]1OC(=O)[C@@H]2OC(C)=O`, the activity change, negative = inhibition was -38.2%. For `C[C@]12C=CC(=O)C=C1[C@@H](F)C[C@@H]1[C@@H]2[C@@H](O)C[C@@]2(C)[C@H]1CC[C@]2(O)C(=O)CO`, the result was inactive. Consider `CCCN1CCCC[C@H]1C(=O)Nc1c(C)cccc1C`, for which the activity change, negative = inhibition is -27.2%.

Turning to `NS(=O)(=O)c1cc2c(cc1Cl)NC(C(Cl)Cl)NS2(=O)=O` (configuration not stated), the activity change, negative = inhibition was -2.02% and -6.06%.

In the case of `CC(C)(C)NCC(O)COc1ccccc1OCC1CCCO1` (configuration not stated), the activity change, negative = inhibition is 4.08%.
